Bioassay records deposited in PubChem by National Center for Advancing Translational Sciences (NCATS).
TbPYK inhibitor: qHTS of Trypanosoma Brucei Inhibitors; pyruvate kinase (Trypanosoma brucei), Q57TT1; TbPYK enzyme, Kinase-Glo Plus ATP luminescence, 45 min; Potency, µM (top dose mostly 76.8 µM), for inactives: at the highest dose activity, negative = inhibition, actives largely listed as inhibitors; 0.12% of 410,000 active; AID 624173, 2012; further: on the % scale 0 is the no-effect control and ±100 the full control effect; nearly all actives have a fitted effect of over 50% in size
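Quantitative HTS: titrated library compounds versus trypanosomal pyruvate kinase in TEA buffer (pH 7.2) containing KCl, MgCl2, BSA and Tween-20. Reactions were initiated with ADP, 130 uM final. Kinase-Glo Plus luminescence was read after 45 min at RT.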
AMA1-RON2 inh: qHTS for Inhibitors of AMA1-RON; Towards Development of Antimalarial Drug Lead: Primary Screen. AlphaScreen AMA1-biotinylated RON2 peptide binding. 0.2% of 360,000 active. Potency, µM (titrated, usually from 58.2 µM), for the others: at the highest dose activity change, negative = inhibition, hits mostly inhibitors;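 further: 0% = vehicle wells and -100% = peptide control; nearly all actives have a fitted effect of over 45% in size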
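AMA1 (3D7) with his tag at 25 nM final met compounds first, then biotinylated RON2 peptide at 25 nM; detection used donor plus acceptor beads, 10 µg/mL apiece, read by AlphaScreen after 30 min at room temperature.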
FBPA Giardia inh: qHTS Assay for Inhibitors of Fructose-1,6-bisphosphate Aldolase from Giardia Lamblia; purified Giardia FBPA; AID 2451, 2010; Potency, µM (series often up to 59.6 µM), for inactives: at the top dose activity, negative = inhibition, usual class: inhibitors; 0.71% of 290,000 active; further: on the % scale 0 is the no-effect control and ±100 the full control effect; nearly all actives have a fitted effect of over 55% in size
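40 nM FBPA preincubated 10 min at RT with compound (up to 57.5 uM final), then substrate plus GAPDH/TPI/NAD/arsenate coupling and diaphorase/resazurin added. Fluorescence read after 20 min at RT, 525/598 nm.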
NS1 inh: qHTS Assay for Inhibitors of Influenza NS1 Protein Function | 0.4% of 270,000 active | Potency, µM (doses to about 46.1 µM), for inactives: at the top dose activity, positive = more growth; calls by dose curve; further: actives are rising curves; nearly all actives have a fitted effect of over 50% in size
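Compounds were scored for reversing the slow growth caused by influenza A NS1 in S. cerevisiae, measured by optical density at 600 nm. Assay medium contained 2% galactose at pH 6.0; NS1-free yeast of the same strain were the positive control.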
LmPK inh: qHTS Assay for Inhibitors of Leishmania Mexicana Pyruvate Kinase (LmPK). Q27686. 0.37% of 290,000 active. AID 1721, 2009. purified LmPK, Kinase-Glo ATP luminescence, 1 h. Potency, µM (titrated, usually from 57.5 µM), for the others: top-dose activity change, negative = inhibition, usual class: inhibitors; further: on the % scale 0 is the no-effect control and ±100 the full control effect
Target sequence (Q27686 whole entry, looked up): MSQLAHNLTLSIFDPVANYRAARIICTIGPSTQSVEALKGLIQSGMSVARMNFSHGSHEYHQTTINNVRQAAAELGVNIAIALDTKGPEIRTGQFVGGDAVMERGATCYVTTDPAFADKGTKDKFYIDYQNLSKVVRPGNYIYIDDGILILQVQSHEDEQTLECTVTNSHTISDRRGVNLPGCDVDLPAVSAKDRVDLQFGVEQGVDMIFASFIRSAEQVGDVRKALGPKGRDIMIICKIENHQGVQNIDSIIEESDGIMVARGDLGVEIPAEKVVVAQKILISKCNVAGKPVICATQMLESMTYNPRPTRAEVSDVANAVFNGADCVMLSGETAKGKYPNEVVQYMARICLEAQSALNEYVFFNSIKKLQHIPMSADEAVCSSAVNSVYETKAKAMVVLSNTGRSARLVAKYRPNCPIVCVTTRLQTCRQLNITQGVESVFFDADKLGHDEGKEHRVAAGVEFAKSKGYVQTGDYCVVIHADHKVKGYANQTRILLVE
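Pyruvate kinase activity monitored as ATP production (luciferase luminescence). Conditions: 0.1 nM enzyme, 0.5 mM PEP, 0.1 mM ADP, 1 h, RT; normalized against uninhibited and no-enzyme wells.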
* marks the source's active call; other numbers are inactive results; ? = inconclusive; · = no result shown; [ ] = another dose, or the depositor's remark. Rows were chosen to be rich in hits. Some 1.2% of all compounds tested hit in one or more screens of this group. Unless noted, the call rests on the fitted dose curve; in most records, active means well fitted curve in the direction sought with a large enough effect; inconclusive means small, poorly fitted or top-dose-only effect, or another doubt; inactive means no such curve, though single readings can be large; an effect the other way counts as inactive or inconclusive. Potency means the concentration at half of the fitted maximal effect.

SMILES	TbPYK inhibitor	AMA1-RON2 inh	FBPA Giardia inh	NS1 inh	LmPK inh
S=c1[nH]nc(-c2ccco2)n1Cc1ccccc1	?	147.2%	-4.1%	?	14.1µM*
CN(C)c1ccc(/C=N/n2c(-c3cccnc3)n[nH]c2=S)cc1	2.82µM*	?	6.2%	-2.7%	0.0%
O=C(NCc1ccco1)c1sc(=S)n2c1[nH]c(=O)c1ccccc12	-22.7%	-6.8%	-11.4%	-96.7%	?
CC#CCN1c2ccccc2[C@]23C[C@@H](C(=O)OC)N(S(=O)(=O)c4cccs4)C2=NC(C(=O)OC)=C(C(=O)OC)[C@H]13	·	·	4.2%[12.9 µM]	·	2.5%[11.5 µM]
COc1ccc(NC(=O)N2c3ccc(OC)cc3C(C)=CC2(C)C)cc1	-5.1%	-10.5%	11.2µM*	-4.6%	3.4%
COc1ccccc1NC(=O)C1CCC(CNS(=O)(=O)c2ccc3c(c2)CC(C)N3C(C)=O)CC1 (stereo unspecified)	-4.9%	·	·	·	·
O=S(=O)(Nc1ccc(C(F)(F)F)cc1)c1ccc2c(c1)OCCO2	9.4%	·	·	·	·
COC(=O)C1=C(O)/C(=C\c2cc(C)n(-c3ccccc3C)c2C)N=C1C	16.8%	7.1%	7.06µM*	5.3%	4.1%
N=C(N)SCCON1C(=O)c2ccccc2C1=O	·	·	·	8.3%	·
Cc1ccc(NCc2ccccc2O)cc1	3.0%	-15.5%	-6.1%	3.0%	-4.2%
COc1ccc(NC(=O)CCl)cn1	·	·	2.81µM*	-8.4%	4.2%
COCCOC(=O)C1=C(C)NC(C)=C(C(=O)OC(C)C)[C@H]1c1cccc([N+](=O)[O-])c1	·	·	-1.0%[21.7 µM]	·	·
COc1ncnc2sc(-c3ccccc3)cc12	?	12.0%	3.7%	-66.9%	12.6µM*
Cc1cc2ncc(C(=O)Nc3ccsc3C(=O)O)c(C)n2n1	?	14.8%	-9.3%	·	25.1µM*
CCCC(C)C(=O)Nc1nc(C)c(-c2csc(Nc3ccccc3OC)n2)s1 (stereo unspecified)	6.6%	25.8%	1.3%	10.9%	-2.6%
Clc1ccc(/C=N/N2CCCCC2)cc1	10.3%	-16.2%	-7.1%	-0.9%	-24.4%
CCOC(=O)CN=C1CC(C)(C)CC2=C1Sc1ncnc(N(C)C)c1N2	?	49.5%	2.51µM*	-4.6%	-0.8%
Cc1cc(C(=O)CSc2nncs2)c(C)n1Cc1ccco1	0.7%	22.4µM*	-15.7%	·	1.0%
Cc1ccc(C)c(S(=O)(=O)Nc2cc(SCC(=O)O)c(O)c3ccccc23)c1	15.8µM*	-18.8%	2.23µM*	-25.6%	14.1µM*
COc1ccc2c(c1)-c1c(ssc1=S)C(C)(C)N2	-28.2%	29.9µM*	-9.8%	?	-0.1%
O=c1[nH]nc(CNc2ccc(C(F)(F)F)cc2)c2ccccc12	-3.7%	0.0%	-11.1%	·	6.5%
Cc1n[nH]c(C)c1Sc1ccccc1N=Cc1cc(Cl)cc([N+](=O)[O-])c1O	-3.1%	17.8%	-14.9%	-56.4%	-6.5%
Cc1ccc(-c2cc(C(F)(F)F)n3nc(C(=O)Nc4sc5c(c4C#N)CCC(C)C5)cc3n2)cc1 (stereo unspecified)	-4.5%	·	·	·	·
CC1(C)Cc2nc3oc4c(=S)nc[nH]c4c3cc2CO1	?	39.7%	11.2µM*	-0.1%	8.7%
CCn1c(-c2ccco2)n[nH]c1=S	?	1.4%	?	11.3%	0.6%
SMILES	TbPYK inhibitor	AMA1-RON2 inh	FBPA Giardia inh	NS1 inh	LmPK inh
O=C(O)/C=C\C(=O)N1Cc2cc3ccccc3nc2C1	·	·	·	0.7%	·
CC1=C/C(=N\OS(=O)(=O)c2ccccc2)C(C)=CC1=O	3.8%	?	7.92µM*	-147.1%	-4.0%
CC(=O)N(C1=C(Cl)C(=O)c2ccccc2C1=O)C1CCCCC1	0.891µM*	-20.0%	1.58µM*	-91.7%	2.82µM*
CC1=C/C(=N\OS(=O)(=O)c2ccccc2)C(C(C)C)=CC1=O	-3.3%	?	11.2µM*	-60.7%	-3.0%
CNc1ccc(-c2nc3ccccc3s2)cc1	·	·	-17.3%	·	·
Fc1ccc(N2CCN(C3=Nc4cccc5cccc3c45)CC2)cc1	-2.6%	22.4µM*	-7.6%	·	3.1%
O=C1C=C(Nc2cccc3cccnc23)c2ccccc2C1=O	-9.6%	-5.8%	1.58µM*	6.9%	-1.9%
